The values below come from the supplement of paper PMC10338343.

The experiment relates to MIWI (PIWIL1) piRISC loaded with L1MC piRNA (30 nt). As to the kind of experiment: pre-steady-state target cleavage rate (min^-1); MIWI and MILI are mouse PIWI proteins and EfPiwi is from a freshwater sponge; tags in brackets are library labels; higher = faster piRNA-guided slicing of the target. To be noted: guide: L1MC piRNA 5'p-UAACUAAAUACUAUGCAAGCUGUAGGUCCU
The essentials: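 Using HEPES–potassium acetate buffer at 33 °C, 1 nM active affinity-purified piRISC with a single synthetic guide was mixed with 0.1 nM transcribed, DNA-blocked target RNA library for 0–8 or 0–960 min, with or without 500 nM GTSF1 partner protein. Uncleaved targets were sequenced and normalised to depth and to weakly complementary targets, and three trials were pooled with k3 capped at 0.0001 min^-1. A burst-and-steady-state fit gave the pre-steady-state cleavage rate.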

Setting [1] is: auxiliary factor: 500 nM mouse GTSF1.
Setting [2] is: auxiliary factor: none (no GTSF1).

± gives the standard deviation. In all, about 8,200 sequences were measured (“pre-steady-state target cleavage rate”: median about 0.024, highest 2% from about 1.3 on). Many of the other results were omitted from the sample, so the highest values are more common in it than they were.

As for UGGACGUACAGCUUGCAUUGUAUUUAGUUA, the “pre-steady-state target cleavage rate” value came out at 0.79 ± 0.05 under setting [1] and 0.0432 ± 0.01 under setting [2].

Take UCCUCCUACAGCUUGCAUAGUAUUGUAGUUA: the “pre-steady-state target cleavage rate” value is, setting by setting: under setting [1], 0.282 ± 0.054; under setting [2], 0.00959 ± 0.0038.

With AGGACGAACAGCUUGCAUAGUAUUUAGUUA, the “pre-steady-state target cleavage rate” value under setting [1] amounted to 1.27 ± 0.045 and the “pre-steady-state target cleavage rate” value under setting [2] is 0.084 ± 0.016.

As for UGCACCUACAGCUAGCAUAGUAUUUAGUUA, the “pre-steady-state target cleavage rate” value turned out to be 1.22 ± 0.097 under setting [1] and 0.0194 ± 0.0043 under setting [2].

Consider UCCUGGAUGUGCUUGCAUAGUAAUUUGUUA, for which the “pre-steady-state target cleavage rate” value under setting [1] is 0.0171 ± 0.0079 and the “pre-steady-state target cleavage rate” value under setting [2] stood at 0.00536 ± 0.0029.

Turning to UCGACCUACACCUUGCAUAGAAUUUAGUUA, the “pre-steady-state target cleavage rate” value under setting [1] was found to be 0.395 ± 0.07 and the “pre-steady-state target cleavage rate” value under setting [2] stood at 0.0128 ± 0.0024.

With UCCUGGAACUGCAUGCAUAGUAUUUAGUUA, the “pre-steady-state target cleavage rate” value by setting is: under setting [1], 0.442 ± 0.035; under setting [2], 0.00687 ± 0.0019.

For UCCUCCUACAGCAUGCAUAGUAUAUAGUUA, the “pre-steady-state target cleavage rate” value is, setting by setting: under setting [1], 0.786 ± 0.042; under setting [2], 0.00795 ± 0.0022.

Consider UCCACCUAGAGCUUGCAUAGUAUUUAGUUA, for which the “pre-steady-state target cleavage rate” value turned out to be 0.593 ± 0.06 under setting [1] and 0.0282 ± 0.0051 under setting [2].

Regarding AGGACCUACAGCUCUGCAUAGUAUUUAGUUA, the “pre-steady-state target cleavage rate” value runs as follows: under setting [1], 1.56 ± 0.1; under setting [2], 0.0543 ± 0.014.

On to UCCUGGAUGUCCUUGCAUAGUAUAAUGUUA, for which the “pre-steady-state target cleavage rate” value under setting [1] stood at 0.0139 ± 0.0063.

AGGACCUACAGCUUGAUAGUAUUUAGUUA: the “pre-steady-state target cleavage rate” value is, setting by setting: under setting [1], 1.21 ± 0.082; under setting [2], 0.0133 ± 0.0041.

UCCUCCUACAGGUUGCAAAGUAUUUAGUUA: the “pre-steady-state target cleavage rate” value under setting [1] is 1.29 ± 0.06 and the “pre-steady-state target cleavage rate” value under setting [2] was 0.0159 ± 0.0033.

Take UCCUGGAACAGCUUGCAUAGUUUAUAGUUA: the “pre-steady-state target cleavage rate” value runs as follows: under setting [1], 0.0662 ± 0.011; under setting [2], 0.0101 ± 0.003.

For the sequence UCCACCAACAGCUUGCAUAGUAUUUAGUUA, the “pre-steady-state target cleavage rate” value was 1.06 ± 0.037 under setting [1] and 0.0618 ± 0.011 under setting [2].

On to UCCUGGAUGAGCUUGAAUAGUAUUUAGUUA, for which the “pre-steady-state target cleavage rate” value turned out to be 0.944 ± 0.045 under setting [1] and 0.0233 ± 0.007 under setting [2].

With AGGACCUACAGCUUGCAUACAUUUUAGUUA, the “pre-steady-state target cleavage rate” value under setting [1] was found to be 0.0106 ± 0.0061.

UGGACCUACAGCUUGUAUAGUAUUUAGUUA: the “pre-steady-state target cleavage rate” value runs as follows: under setting [1], 1.77 ± 0.11; under setting [2], 0.0563 ± 0.012.

Turning to AGCACCUACAGCUUGCAUAGUAUUUAGUUA, the “pre-steady-state target cleavage rate” value under setting [1] was determined as 1.19 ± 0.16 and the “pre-steady-state target cleavage rate” value under setting [2] stood at 0.246 ± 0.073.

With UCCUGGAUGUCCUUGCUUAGUAUUUAGUAA, the “pre-steady-state target cleavage rate” value under setting [1] is 0.00726 ± 0.004.

On to UCCUGGUAGACCUUGCAUAGUAUUUAGUUA, for which the “pre-steady-state target cleavage rate” value runs as follows: under setting [1], 0.46 ± 0.042; under setting [2], 0.00968 ± 0.0029.

UCCUGGAACAGCUUGCAUAGUAUUUGGUUA: the “pre-steady-state target cleavage rate” value runs as follows: under setting [1], 0.781 ± 0.041; under setting [2], 0.0538 ± 0.011.

Consider AGGACCAACAGCUUGCAUAGUAUUUAGAUA, for which the “pre-steady-state target cleavage rate” value was determined as 0.509 ± 0.045 under setting [1] and 0.0557 ± 0.011 under setting [2].

Turning to UGGGCCUACAGCUUGCAUAGUAUUUAGUUA, the “pre-steady-state target cleavage rate” value under setting [1] is 1.39 ± 0.08 and the “pre-steady-state target cleavage rate” value under setting [2] was 0.0716 ± 0.013.

Consider UGGACCAACAGCUUGCAUAGUAUUUACUUA, for which the “pre-steady-state target cleavage rate” value runs as follows: under setting [1], 0.299 ± 0.018; under setting [2], 0.0367 ± 0.0063.

With UCCUGGUACUGCAUGCAUAGUAUUUAGUUA, the “pre-steady-state target cleavage rate” value under setting [1] was 0.556 ± 0.045 and the “pre-steady-state target cleavage rate” value under setting [2] stood at 0.00786 ± 0.0024.

UCCUGGUACUGCUUGCAUAGUAAUUAGUUA: the “pre-steady-state target cleavage rate” value turned out to be 0.313 ± 0.047 under setting [1] and 0.0127 ± 0.0034 under setting [2].

Regarding AGGUCCAACAGCUUGCAUAGUAUUUAGUUA, the “pre-steady-state target cleavage rate” value is, setting by setting: under setting [1], 1.5 ± 0.04; under setting [2], 0.0907 ± 0.014.

In the case of UCCACCUACAGGUUGCAUAGUAUUUACAAA, the “pre-steady-state target cleavage rate” value under setting [1] worked out at 0.336 ± 0.052.

As for UCGAGCUAGAGCUUGCAUAGUAUUUAGUUA, the “pre-steady-state target cleavage rate” value under setting [1] worked out at 0.962 ± 0.051 and the “pre-steady-state target cleavage rate” value under setting [2] came out at 0.0483 ± 0.0092.

Consider UCGACCUACAGCUUGCAAUCUAUUUAGAAA, for which, under setting [1], the “pre-steady-state target cleavage rate” value turned out to be 0.129 ± 0.033.

As for UCGACCUACUGCUUGCAUAGUAUUUACUUA, the “pre-steady-state target cleavage rate” value reads like this: under setting [1], 0.278 ± 0.017; under setting [2], 0.0322 ± 0.0038.

Take UCGACCUGACAGCUUGCAUAGUAUUUAGUUA: the “pre-steady-state target cleavage rate” value is, setting by setting: under setting [1], 1.25 ± 0.057; under setting [2], 0.0632 ± 0.011.

In the case of UCCUGGAACAGCUUGCAUAGUAUUUUAGUUA, the “pre-steady-state target cleavage rate” value is 0.875 ± 0.046 under setting [1] and 0.0159 ± 0.003 under setting [2].

For UCGACGAUCAGCUUGCAUAGUAUUUAGUUA, the “pre-steady-state target cleavage rate” value under setting [1] was 1.6 ± 0.047 and the “pre-steady-state target cleavage rate” value under setting [2] was 0.0826 ± 0.017.

With UCCACCUACGCUUGCAUAGUAUUUAGUUA, the “pre-steady-state target cleavage rate” value under setting [1] was determined as 0.998 ± 0.04 and the “pre-steady-state target cleavage rate” value under setting [2] is 0.0451 ± 0.0077.

On to UCCUGGAUGUCCAUGCAUAGUAAUUAGUUA, for which the “pre-steady-state target cleavage rate” value under setting [1] came to 0.00537 ± 0.0047.

Consider UGGACCUACAUCUUGCAUAGUAUUUAGUUA, for which the “pre-steady-state target cleavage rate” value under setting [1] worked out at 1.38 ± 0.043 and the “pre-steady-state target cleavage rate” value under setting [2] came to 0.0737 ± 0.012.

Take UCCACCUACAGCUUUGCAUAGUAUUUAGUUA: the “pre-steady-state target cleavage rate” value under setting [1] stood at 0.885 ± 0.054 and the “pre-steady-state target cleavage rate” value under setting [2] amounted to 0.0278 ± 0.0062.

UCCUUCUACAGCUUGCAUAGUAUUUAGUUA: the “pre-steady-state target cleavage rate” value by setting is: under setting [1], 1.02 ± 0.033; under setting [2], 0.0527 ± 0.0083.

For UCCACCUACACCUUGCAUAGUAUAUAGUUA, the “pre-steady-state target cleavage rate” value runs as follows: under setting [1], 0.543 ± 0.068; under setting [2], 0.025 ± 0.0054.

As to UCCACCUUCAGCUUGCAUAGUAUUUAGUAA, the “pre-steady-state target cleavage rate” value under setting [1] was determined as 0.628 ± 0.038 and the “pre-steady-state target cleavage rate” value under setting [2] is 0.0237 ± 0.0045.

For UCCUGGAUGAGCUUGCAUAGUAUUAUGAAA, under setting [1], the “pre-steady-state target cleavage rate” value stood at 0.0112 ± 0.0054.

As for UCGACCAACAGCUUGCAUAGUAUUUAGAUA, the “pre-steady-state target cleavage rate” value under setting [1] amounted to 0.54 ± 0.029 and the “pre-steady-state target cleavage rate” value under setting [2] came out at 0.0297 ± 0.0066.

UCCUGCCUACAGCUUGCAUAGUAUUUAGUUA: the “pre-steady-state target cleavage rate” value turned out to be 1.33 ± 0.091 under setting [1] and 0.0623 ± 0.014 under setting [2].

Regarding UGGACCUUCAGCUUGGAUAGUAUUUAGUUA, the “pre-steady-state target cleavage rate” value by setting is: under setting [1], 1.59 ± 0.068; under setting [2], 0.0597 ± 0.011.

As for UCCUGGAACAGCUUGGAUAGUAAUUAGUUA, the “pre-steady-state target cleavage rate” value is, setting by setting: under setting [1], 0.565 ± 0.055; under setting [2], 0.0197 ± 0.0059.

Take UCCUGCUACAGCUUGCAUGGUAUUUAGUUA: the “pre-steady-state target cleavage rate” value by setting is: under setting [1], 1.2 ± 0.1; under setting [2], 0.0413 ± 0.0095.

On to UCCUGGUAAAGCUUGCAUAGUAUUUAGUUA, for which the “pre-steady-state target cleavage rate” value under setting [1] was found to be 0.551 ± 0.037 and the “pre-steady-state target cleavage rate” value under setting [2] is 0.0419 ± 0.0086.

On to UCCUGCGUACAGCUUGCAUAGUAUUUAGUUA, for which the “pre-steady-state target cleavage rate” value reads like this: under setting [1], 1.33 ± 0.062; under setting [2], 0.0785 ± 0.016.

As for UCGACGUACAGCUUGCAUAGUAUUUAGUUA, the “pre-steady-state target cleavage rate” value by setting is: under setting [1], 1.56 ± 0.046; under setting [2], 0.0711 ± 0.011.

Regarding UCCUGGAACAGCUUGCAAAGUAUUUUCAAA, the “pre-steady-state target cleavage rate” value is, setting by setting: under setting [1], 0.0876 ± 0.018; under setting [2], 0.00328 ± 0.002.

UCCUGCUCAGCUUGCAUAGUAUUUAGUUA: the “pre-steady-state target cleavage rate” value by setting is: under setting [1], 1.09 ± 0.043; under setting [2], 0.0636 ± 0.013.

As to UGGUCCUACAGCUUGCAUAGUAUUUAGUUA, the “pre-steady-state target cleavage rate” value worked out at 1.16 ± 0.052 under setting [1] and 0.0862 ± 0.015 under setting [2].

For UCCUGGUACACCUUGCAUAGUAUUUUGUUA, the “pre-steady-state target cleavage rate” value under setting [1] came out at 0.436 ± 0.1 and the “pre-steady-state target cleavage rate” value under setting [2] stood at 0.00901 ± 0.0027.

Regarding UCCUGGUACAGCUUGCAUAGUAAUUAGAUA, the “pre-steady-state target cleavage rate” value under setting [1] was determined as 0.209 ± 0.042 and the “pre-steady-state target cleavage rate” value under setting [2] came to 0.00778 ± 0.0021.

Turning to UCCUCAUACAGCUUGCAUAGUAUUUAGUUA, the “pre-steady-state target cleavage rate” value under setting [1] amounted to 1.47 ± 0.054 and the “pre-steady-state target cleavage rate” value under setting [2] came to 0.0664 ± 0.01.

UCCUCCUCACAGCUUGCAUAGUAUUUAGUUA: the “pre-steady-state target cleavage rate” value was found to be 1.49 ± 0.064 under setting [1] and 0.0662 ± 0.014 under setting [2].

As to UGGACCUACACGUUGCAUAGUAUUUAGUAA, the “pre-steady-state target cleavage rate” value by setting is: under setting [1], 0.575 ± 0.039; under setting [2], 0.00987 ± 0.0024.

With AGGACCUAGAGCUUGCAUAGUAUUUUCAAA, the “pre-steady-state target cleavage rate” value under setting [1] is 0.0396 ± 0.013.

For the sequence UCGACCUACUGCUUGCAUAGUAUUUAGUAA, the “pre-steady-state target cleavage rate” value came out at 0.797 ± 0.036 under setting [1] and 0.0434 ± 0.0074 under setting [2].
